# ± gives the standard deviation of the averaged measurements.
# Experiments:
# Details in all cases: concentration: 10 µM; 24 h
# HCC1569 [1] = assay: cell number relative to DMSO (% of DMSO); higher = more cells (less growth inhibition / toxicity)
# Procedure, shortened: (§1)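 H1.0 nuclear intensity or cell number is stated as percent of the plate control, based on the median of replicates, and HCC1569 values were smoothed for positional effects. These came from HCC1569 and TDF cells treated with compounds at 10 µM for 24 h at 37 °C in triplicate, then fixed in 3.7% formaldehyde and stained with a rabbit anti-H1.0 antibody, an AlexaFluor 647 secondary and DAPI.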
# TDF [2] = assay: as above
# Procedure, shortened: as §1
# TDF [3] = assay: H1.0 immunofluorescence intensity relative to DMSO (% of DMSO); higher = stronger H1.0 induction, active = 120 or more
# Procedure, shortened: as §1
# HCC1569 [4] = assay: H1.0 immunofluorescence intensity relative to DMSO (% of DMSO); higher = stronger H1.0 induction, active = 140 or more
# Procedure, shortened: as §1
# 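For H1.0 immunofluorescence intensity relative to DMSO in this document: TDF is a line of transformed human dermal fibroblasts of mesenchymal origin.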
# 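For cell number relative to DMSO in this document: TDF denotes transformed human dermal fibroblasts of mesenchymal origin.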
SMILES,cell number (HCC1569 [1]),cell number (TDF [2]),H1.0 immunofluorescence intensity (TDF [3]),H1.0 immunofluorescence intensity (HCC1569 [4])
Cl.O=C(CCCN1CCC2(CC1)C(=O)N(CCc1ccc(N=C=S)cc1)CN2c1ccccc1)c1ccc(F)cc1 [N-(p-Isothiocyanatophenethyl)spiperone hydrochloride],82.7,74,128 (active),149 (active)
CCCN1CCOC2c3cc(O)ccc3OCC21.Cl (racemic),104,91,88.1 (inactive),96.5 (inactive)
CN(C)C(=O)Oc1ccc[n+](C)c1.[Br-] [Pyridostigmine bromide],103,107,96.8 (inactive),108 (inactive)
CCCCCCCCCCCCCCCCOCC(COP(=O)([O-])OCC[N+](C)(C)C)OC(C)=O (stereo not drawn) [Enantio-PAF C16],100,106,93.7 (inactive),94 (inactive)
Cc1[nH]c2ccc(Cl)cc2c1C1=CCNCC1.Cl,99.8,93.5,107 (inactive),120 (inactive)
O=C1C=C2C(=CCOC2O)O1 (stereo not drawn) [Patulin],22.4,8.4,224 (active),132 (inactive)
COC1CC(CC2CCC(C)C(C(C)C(=O)[O-])O2)OC2(OC(C)(C3CCC(C)(C4OC(C5OC(O)(CO)C(C)CC5C)CC4C)O3)CC2C)C1C.[Na+] (stereo not drawn) [Nigericin],53.3,68.8,122 (active),183 (active)
"O=[N+]([O-])c1ccc(O[C@@H]2O[C@H](CO)[C@@H](O)[C@H](O)[C@H]2F)c([N+](=O)[O-])c1 [2,4-Dinitrophenyl 2-fluoro-2-deoxy-beta-D-glucopyranoside]",105,111,86.5 (inactive),93.2 (inactive)
Cc1ccccc1-n1c(Cn2cnc3c(N)ncnc32)nc2cccc(C)c2c1=O,90.8,99.7,91.9 (inactive),102 (inactive)
Cl.O=C1CCC2(O)C3Cc4ccc(O)c5c4C2(CCN3CC2CC2)C1O5 (stereo not drawn) [Naltrexone hydrochloride],103,115,90.8 (inactive),96 (inactive)
CC12CCC3C(CCC4(O)CC(O)CCC34C=O)C1(O)CCC2C1=CC(=O)OC1 (stereo not drawn) [Strophantidin],67,56.2,123 (active),115 (inactive)
C=CCN1CCC23c4c5ccc(O)c4OC2C(=O)CCC3(O)C1C5 (stereo not drawn) [Naloxone],98.5,96.7,99.5 (inactive),117 (inactive)
Br.CCCN(CCC)CCc1ccc(O)c(O)c1 [Dipropyldopamine hydrobromide],97.9,104,90.8 (inactive),100 (inactive)
"CCCC[N+]1(C)C2CC(OC(=O)C(CO)c3ccccc3)CC1C1OC12.[Br-] (single isomer, unassigned; (-)) [(-)-Scopolamine,n-Butyl-, bromide]",101,106,96 (inactive),109 (inactive)
Cc1ccc(S(=O)(=O)NC(CCCCN)C(=O)CCl)cc1.Cl [Na-p-Tosyl-L-lysine chloromethyl ketone hydrochloride],98.8,104,95.7 (inactive),101 (inactive)
Br.Br.CN(C)CCN(C)CCc1ccc(Cl)c(Cl)c1,96.6,102,102 (inactive),110 (inactive)
CC(=O)OC1C2C(OC(=O)Cc3ccccc3)C(C)CC2(OC(C)=O)C(=O)C(C)=CC2C(CCC13CO3)C2(C)C (stereo not drawn) [Euphorbiasteroid],102,106,105 (inactive),91.5 (inactive)
CCC1(c2ccc(N)cc2)CCC(=O)NC1=O (racemic),98.8,109,85.7 (inactive),89.1 (inactive)
COc1ccc(Cc2nccc3cc(OC)c(OC)cc23)cc1OC.Cl [Papaverine hydrochloride],87.1 ± 1.7,77.7 ± 7.8,102 (inactive),126 (inactive)
CC12Cc3cn[nH]c3CC1CCC1C2CCC2(C)C1CCC2(C)O (stereo not drawn) [Stanozolol],94.4,99.5,97.2 (inactive),87.3 (inactive)
CCN1CC2(COC)CCC(O)C34C5CC6C(OC)CC(O)(C(CC23)C14)C5C6OC(C)=O (stereo not drawn) [Condelphine],101,105,98.6 (inactive),102 (inactive)
COc1ccc(C(=O)c2c(C)n(CCN3CCOCC3)c3ccccc23)cc1 [Pravadoline],110,96.5,98.4 (inactive),93.3 (inactive)
